Assay results published in PubChem BioAssay AID686996 (Broad Institute, 2013).
Among all 350,000 compounds or so, about 1,900 (0.54%) were called active.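 Rule for the calls: active = mean inhibition across replicates at least about 35%, with every replicate also reaching that limit (limit read from the data); inconclusive = only one of the two criteria met; inactive = neither criterion met.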 This excerpt belongs to a sample that is enriched for actives.

molecular target: Caspase-6 (Homo sapiens) (UniProt P55212); experiment: inhibition of CASP6 peptide cleavage – biochemical, VEID-R110 fluorescence, single point, set 2, primary screen (AID 686996); conditions: purified caspase-6, Z-VEID-R110 cleavage fluorescence; at 12.5 µM; active compounds read high;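 note: 0% = median of neutral control wells and 100% = no fluorescence left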
Sequence (P55212 24-179 limits assumed): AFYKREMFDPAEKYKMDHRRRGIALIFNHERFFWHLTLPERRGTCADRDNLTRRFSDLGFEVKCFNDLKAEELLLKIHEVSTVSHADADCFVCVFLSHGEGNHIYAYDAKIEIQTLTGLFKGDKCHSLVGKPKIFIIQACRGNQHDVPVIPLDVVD
Sequence (P55212 194-293 limits assumed): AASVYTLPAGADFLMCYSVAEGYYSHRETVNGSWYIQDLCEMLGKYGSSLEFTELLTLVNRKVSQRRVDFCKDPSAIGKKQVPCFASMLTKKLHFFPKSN

For `C[C@@H]1CN([C@H](C)CO)C(=O)Cc2cc(NC(=O)NC3CCCCC3)ccc2O[C@H]1CN(C)S(=O)(=O)c1ccc(Cl)cc1`, which inhibition is on record?
Its inhibition is 0.436% (inactive).

Which inhibition does the source give for `O=C(C[C@H]1CC[C@H]2[C@@H](COC[C@H](O)CN2S(=O)(=O)c2cccc(F)c2)O1)NC1CCC1` here?
Its inhibition is 0.605% (inactive).

How did the inhibition turn out when `COC(=O)c1cn(C(=O)c2ccc(Cl)cc2)c2ccccc12` was run?
Its inhibition is 0.734% (inactive).

For `COc1ccc(-c2cc(C(=O)NC(Cc3c[nH]c4ccccc34)C(=O)O)c(C)o2)cc1OC` (stereo not drawn), which inhibition is on record?
Its inhibition is 50.7% (active).

Which inhibition does the source give for `C[C@H]1CN([C@@H](C)CO)S(=O)(=O)c2ccc(-c3cccc(C#N)c3)cc2O[C@H]1CN(C)C(=O)c1ccccc1` here?
Its inhibition is 5.87% (inactive).

For `Cc1cc(C(=O)CCC(=O)NNC(=O)c2ccccc2O)c(C)s1`, which inhibition is on record?
Its inhibition is 4.5% (inactive).

`CC(C)(C)S(=O)N1Cc2cc(C(=O)O)nc(-c3cccc(-c4cc5ccccc5o4)c3)c2[C@@H]1CCO` (stereo partly drawn) was tested. Which inhibition did it give?
Its inhibition is 37.1% (active).

With `Cc1ccc(S(=O)(=O)N(C)C[C@@H]2Oc3c(NS(C)(=O)=O)cccc3C(=O)N([C@@H](C)CO)C[C@H]2C)cc1` as the molecule, how does the inhibition read?
Its inhibition is 0.89% (inactive).

Which inhibition does the source give for `O=C(C[C@H]1CC[C@H]2NC[C@@H](O)COC[C@@H]2O1)NCCN1CCCC1` here?
The inhibition was -1.22% (inactive).

How did the inhibition turn out when `Cn1c2c(c(=O)n(C)c1=O)C(c1cccc(F)c1)C(C#N)=C(N)O2` (stereo not drawn) was run?
Its inhibition is 1.86% (inactive).

For `C[C@H]1CN([C@@H](C)CO)C(=O)Cc2cc(NC(=O)CCCCCC(=O)Nc3ccccc3N)ccc2O[C@H]1CN(C)C(=O)Nc1ccc(F)cc1`, which inhibition is on record?
Its inhibition is 0.452% (inactive).

Which inhibition does the source give for `CCC(=O)N1[C@H](C(=O)OC)[C@@H](CO)[C@@H]2Cn3c(ccc(-c4cccc(F)c4)c3=O)[C@@H]21` here?
The inhibition was -0.171% (inactive).

With `C[C@@H](NC(=O)C[C@H]1CC[C@@H](NC(=O)Cc2ccccn2)[C@@H](CO)O1)c1ccccc1` as the molecule, how does the inhibition read?
The inhibition was -7.46% (inactive).

How did the inhibition turn out when `C[C@@H]1CN([C@@H](C)CO)C(=O)Cc2cc(NS(C)(=O)=O)ccc2O[C@H]1CN(C)C(=O)Nc1ccccc1` was run?
The inhibition was 2.54% (inactive).

How did the inhibition turn out when `CCNC(=O)C[C@@H]1CC[C@H]2[C@@H](COc3ccc(NC(=O)NC(C)C)cc3C(=O)N2C)O1` was run?
Its inhibition is 0.619% (inactive).

How did the inhibition turn out when `C[C@@H]1CN([C@@H](C)CO)C(=O)c2cc(NC(=O)Nc3cccc4ccccc34)ccc2O[C@@H]1CN(C)C(=O)NC1CCCCC1` was run?
Its inhibition is 0.662% (inactive).

For `Cc1ccc(S(=O)(=O)N/N=C(\c2ccccc2)C2CC2)cc1`, which inhibition is on record?
Its inhibition is 8.02% (inactive).

Which inhibition does the source give for `COc1ccc(NC(=O)O[C@H]2[C@H](OC(=O)Nc3ccc4c(c3)OCO4)[C@@H](OC(=O)Nc3ccc4c(c3)OCO4)[C@@H](OC)O[C@@H]2CO)cc1` here?
Its inhibition is -3.42% (inactive).

Which inhibition does the source give for `O=C(O)CSc1ccc(S(=O)(=O)N2CCCC2)cn1` here?
Its inhibition is -0.751% (inactive).

`CCN(CC)CCCC(C)n1c2nc(=O)[nH]c(=O)c-2nc2cc(Cl)ccc21` (stereo not drawn) was tested. Which inhibition did it give?
Its inhibition is 81.9% (active).

How did the inhibition turn out when `C[C@H]1CN([C@@H](C)CO)S(=O)(=O)c2ccc(C#Cc3ccccc3)cc2O[C@@H]1CN(C)C(=O)C1CC1` was run?
Its inhibition is 2.82% (inactive).

Which inhibition does the source give for `CC1CN(C(=O)c2ccccc2NS(=O)(=O)c2cccc([N+](=O)[O-])c2)CC(C)O1` (stereo not drawn) here?
Its inhibition is 0.082% (inactive).

`CNC(=O)c1ccc(CN(C)C(=O)c2cc(C3CC3)nc3c2cnn3C(C)C)cc1` was tested. Which inhibition did it give?
Its inhibition is 50.4% (active).

How did the inhibition turn out when `Cc1nc2ccccc2c(=O)n1-c1ccc(NS(=O)(=O)c2ccc(F)cc2F)cc1` was run?
The inhibition was 49.9% (active).

With `O=C(NC[C@@H]1N[C@@H](CO)[C@H]1c1ccc(-c2cccnc2)cc1)c1cccc(F)c1` as the molecule, how does the inhibition read?
The inhibition was 0.599% (inactive).

Which inhibition does the source give for `O=C(Cn1cnc2ccccc21)N/N=C/c1ccco1` here?
Its inhibition is 1.45% (inactive).

`O=C(c1ccc2c(c1)OCO2)N1CC(=O)N2[C@H](C1)[C@@H](c1ccc(C#Cc3ccccc3)cc1)[C@@H]2CO` was tested. Which inhibition did it give?
Its inhibition is -1.08% (inactive).

How did the inhibition turn out when `CC(C)CN1C(=O)CN(S(C)(=O)=O)CC1(C)C(=O)NCc1ccccc1` (stereo not drawn) was run?
Its inhibition is -0.689% (inactive).

Which inhibition does the source give for `CCOc1cc(C(=O)O)ccc1OCCOc1ccccc1` here?
The inhibition was 35.6% (active).

For `Cc1ccc(S(=O)(=O)N2CCN(C(=O)COC(=O)c3c(C)cc(C)cc3C)CC2)c(C)c1`, which inhibition is on record?
The inhibition was 0.238% (inactive).

`CN(C)[C@@H]1C(=O)C(C(N)=O)=C(O)[C@@]2(O)C(=O)C3=C(O)c4c(O)ccc(Cl)c4[C@@H](O)[C@H]3C[C@@H]12` was tested. Which inhibition did it give?
The inhibition was 49.5% (active).

`C[C@@H]1CCCCO[C@H](CN(C)S(=O)(=O)c2cccs2)[C@@H](C)CN([C@@H](C)CO)C(=O)c2cc(NC(=O)Nc3ccc4c(c3)OCO4)ccc2O1` was tested. Which inhibition did it give?
Its inhibition is 0.247% (inactive).

`CC(C)c1ccc(C=NNc2ccc([N+](=O)[O-])cn2)cc1` was tested. Which inhibition did it give?
The inhibition was -4.08% (inactive).

`COc1ccccc1C#Cc1cnc2c(c1)C(=O)N([C@@H](C)CO)C[C@H](C)[C@@H](CN(C)C(=O)CC1CC1)O2` was tested. Which inhibition did it give?
The inhibition was -4.85% (inactive).

Which inhibition does the source give for `O=C(Cc1ccc(Br)cc1)NCCc1ccccc1` here?
Its inhibition is 0.216% (inactive).

`COc1ccc(NS(=O)(=O)c2ccc(F)cc2F)cn1` was tested. Which inhibition did it give?
The inhibition was 1.04% (inactive).

How did the inhibition turn out when `Cc1noc(C)c1NC(=O)N(C)C[C@H]1Oc2ccc(N(C)C)cc2CC(=O)N([C@H](C)CO)C[C@H]1C` was run?
The inhibition was -3.82% (inactive).

How did the inhibition turn out when `O=C(Cc1ccccc1)N[C@H]1C=C[C@H](CC(=O)N2CCCCC2)O[C@@H]1CO` was run?
Its inhibition is -1.28% (inactive).

`CS(=O)(=O)c1ccc2c(c1)SC1=NC(=O)/C(=C/c3ccco3)C(=N)N12` was tested. Which inhibition did it give?
Its inhibition is 56.4% (active).

How did the inhibition turn out when `C/C=C/c1ccccc1[C@@H]1[C@@H](CO)N(C(=O)CN2CCOCC2)[C@H]1C#N` was run?
The inhibition was -0.139% (inactive).

Which inhibition does the source give for `CCC(=O)N1[C@H](C(=O)NC2CCC2)[C@@H](CO)[C@@H]2Cn3c(cccc3=O)[C@@H]21` here?
Its inhibition is 0.371% (inactive).

How did the inhibition turn out when `CC(C(=O)NC1CCS(=O)(=O)C1)N1C(=O)/C(=C/c2ccc(Cl)cc2)SC1=S` (stereo not drawn) was run?
The inhibition was 4.77% (inactive).

How did the inhibition turn out when `O=C(N[C@@H]1CC[C@@H](CC(=O)N2CCc3ccccc3C2)O[C@H]1CO)C1CC1` was run?
Its inhibition is -3.42% (inactive).

For `Cc1ccc(CNC(=O)C2CCN(S(=O)(=O)c3ccc4nc5c(c(C(=O)O)c4c3)CC(C)CC5)CC2)cc1` (stereo not drawn), which inhibition is on record?
Its inhibition is 62.6% (active).

Which inhibition does the source give for `COc1ccc2c3c([nH]c2c1)[C@@H](CO)N(Cc1ccncc1)CC31CN(C(=O)CN(C)C)C1` here?
Its inhibition is -1.6% (inactive).

For `C[C@H](O)C#Cc1ccc2c(c1)O[C@@H](CN(C)Cc1cncnc1)[C@H](C)CN([C@H](C)CO)S2(=O)=O`, which inhibition is on record?
Its inhibition is -2.4% (inactive).

Which inhibition does the source give for `O=C(C[C@H]1CC[C@@H](NC(=O)Nc2ccc(F)cc2)[C@H](CO)O1)NCc1cccc(F)c1` here?
The inhibition was -1.29% (inactive).

With `Cc1noc(C)c1NC(=O)N(C)C[C@@H]1Oc2ccc(NS(C)(=O)=O)cc2C(=O)N([C@@H](C)CO)C[C@@H]1C` as the molecule, how does the inhibition read?
Its inhibition is 3.77% (inactive).
